In the supplement of paper PMC10127200:
Counter-ions that a name gives are not always drawn.

system: A549; experiment: Euclidean distance of Cell Painting phenotypic profile (signed KS, 77 features) to DMSO centroid (dimensionless distance); 5 or 10 uM (library dependent); higher = stronger phenotypic change vs DMSO (phenoactivity); details: 48 h
Procedure, shortened: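 Harmony extracted 77 features from 20X confocal images (9 fields/well) of stained cells, scoring each as a signed Kolmogorov-Smirnov statistic against same-plate vehicle wells. The cells, five cancer lines and a healthy fibroblast line, had received library compounds for 48 h at 10 or 5 uM depending on library, with 0.1% DMSO final. Phenoactivity is the Euclidean distance from each plate-position-corrected, correlation-weighted, top-dose replicate-averaged profile to the median vehicle profile.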

SMILES | Euclidean distance
O=C(O)c1ccccc1O [Salicylic acid] | 0.32
CN1CCCN=C1/C=C/c1cccs1 [Pyrantel Pamoate] | 0.995
CN[C@@H]1[C@@H](O[C@H]2O[C@H](CO)[C@@H](N)[C@H](O)[C@H]2O)OC2C[C@@H](N)[C@@H](O[C@H]3[C@H](O)[C@@H](O)[C@H](N)C[C@@H]3N)OC2[C@@H]1O (stereo not given in full) [Apramycin Sulfate] | 0.794
CCOC(=O)c1ccc(O)cc1 [Ethylparaben] | 0.362
CC(C)(C)c1[nH]cnc1/C=c1\[nH]c(=O)/c(=C/c2ccccc2)[nH]c1=O [Plinabulin (NPI-2358)] | 3.25
C[C@H](NC(=O)CCC(F)(F)F)C(=O)N[C@@H]1C(=O)N(CCO)c2ncccc2-c2ccccc21 | 0.929
CC1=C(/C=C/C(C)=C/C=C/C(C)=C/C(=O)Nc2ccc(O)cc2)C(C)(C)CCC1 [Fenretinide] | 2.87
Cn1cnc2c(F)c(Nc3ccc(Br)cc3F)c(C(=O)NOCCO)cc21 | 2.89
OC(CCN1CCCC1)(c1ccccc1)C1CCCCC1 (stereo not given) [Procyclidine HCl] | 0.891
CCN(C(=O)c1c(O)c2c(Cl)cccc2n(C)c1=O)c1ccccc1 [Laquinimod] | 0.95
COc1ccc(CN2CCN(C(c3ccc(F)cc3)c3ccc(F)cc3)CC2)c(OC)c1OC [Lomerizine 2HCl] | 1.66
O=c1cc(CO)occ1O [Kojic acid] | 0.713
CC[C@@H](C)Nc1cc(C(=O)N[C@H]2C[C@H]3CC[C@@H](C2)N3c2ccc(C(=O)C3CC3)cn2)c(C)cc1C(N)=O | 3.1
CCC(C)n1ncn(-c2ccc(N3CCN(c4ccc(OCC5COC(Cn6cncn6)(c6ccc(Cl)cc6Cl)O5)cc4)CC3)cc2)c1=O (stereo not given) [Itraconazole] | 2.48
CC(O)Cn1cnc2c1c(=O)n(C)c(=O)n2C (stereo not given) [Proxyphylline] | 0.998
C=C1CC[C@H](O)C/C1=C/C=C1\CCC[C@]2(C)[C@@H]([C@H](C)CCCC(C)(C)O)CC[C@@H]12 [Calcifediol] | 0.811
CC(C)C[C@H](NC(=O)CNC(=O)[C@H](Cc1ccc(O)cc1)NC(=O)[C@H](CO)NC(=O)[C@H](Cc1c[nH]c2ccccc12)NC(=O)[C@H](Cc1cnc[nH]1)NC(=O)[C@@H]1CCC(=O)N1)C(=O)N[C@@H](CCCNC(=N)N)C(=O)N1CCC[C@H]1C(=O)NCC(N)=O [Gonadorelin Acetate] | 1.23
COc1ccccc1N1CCN(CC(O)COc2cccc3ccccc23)CC1 (stereo not given) [Naftopidil] | 1.01
C=C1C(=O)O[C@H]2[C@H]1CC/C(C)=C/CC[C@@]1(C)O[C@@H]21 [(-)-Parthenolide] | 1.26
OCCN1C[C@H](O)[C@@H](O)[C@H](O)[C@H]1CO [Miglitol] | 0.649
COc1ccc2cc([C@H](C)C(=O)O)ccc2c1 [Naproxen Sodium] | 0.936
CCCCCCOC(=O)NC(=N)c1ccc(NCc2nc3cc(C(=O)N(CCC(=O)OCC)c4ccccn4)ccc3n2C)cc1 [Dabigatran Etexilate] | 1.35
CN1CCC(=C2c3ccccc3CCc3cccnc32)CC1 [Azatadine dimaleate] | 1.59
COc1cc(Nc2ncc(F)c(Nc3ccc4c(n3)N(COP(=O)(O)O)C(=O)C(C)(C)O4)n2)cc(OC)c1OC [R788 (Fostamatinib) Disodium] | 2.39
CO[C@H]1C[C@@H]2CC[C@@H](C)[C@@](O)(O2)C(=O)C(=O)N2CCCC[C@H]2C(=O)O[C@H]([C@H](C)C[C@@H]2CC[C@H](n3cnnn3)[C@H](OC)C2)CC(=O)[C@H](C)/C=C(\C)[C@@H](O)[C@@H](OC)C(=O)[C@H](C)C[C@H](C)/C=C/C=C/C=C/1C [Zotarolimus(ABT-578)] | 1.83
CO[C@@H](C(=O)N1Cc2[nH]nc(NC(=O)c3ccc(N4CCN(C)CC4)cc3)c2C1)c1ccccc1 | 1.46
CCCCS(=O)(=O)N[C@@H](Cc1ccc(OCCCCC2CCNCC2)cc1)C(=O)O [Tirofiban Hydrochloride] | 1.07
CCOC(=O)c1ccc(N)cc1 [Benzocaine hydrochloride] | 0.334
CSc1nc2cc(Cl)c(Oc3cccc(Cl)c3Cl)cc2[nH]1 [Triclabendazole] | 0.638
CN[C@@H]1[C@H](O)[C@H](NC)[C@H]2O[C@@]3(O)C(=O)C[C@@H](C)O[C@H]3O[C@@H]2[C@H]1O [Spectinomycin 2HCl] | 0.735
